Measurements published in PubChem BioAssay (NCI).
About 79,000 compounds went through this panel and 15% of them were active in at least one assay; those are over-represented in the sample as a whole. Activity calls are given as the source filed them. No stated cut-off is given here; in the data, active means growth inhibition above about 70%; inactive means the rest.

Columns and labels:
[1] = NCI Yeast Anticancer Drug Screen. Data for the rad52 strain (AID 147);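 further: 0% = growth of vehicle-treated control cultures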; settings: S. cerevisiae rad52 mutant growth inhibition, active compounds read high
In short: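 Vehicle-treated cultures served as the reference for growth inhibition of compound-exposed yeast bearing a DNA repair mutation.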

[2] = NCI Yeast Anticancer Drug Screen. Data for the wt1 strain (AID 149);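 further: 0% = growth of vehicle-treated wt1 cultures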; settings: S. cerevisiae wt1 strain (SPY 50644) growth inhibition, active compounds read high
In short: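 Compounds are added to wt1 yeast cultures. Growth is then measured. Inhibition is expressed relative to vehicle-treated controls.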

[3] = NCI Yeast Anticancer Drug Screen. Data for the rad50EPP+ strain (AID 151);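 further: 0% = growth of vehicle-treated control cultures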; settings: S. cerevisiae rad50 mutant strain, active compounds read high
In short: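 In this screen, rad50EPP+ yeast were exposed to compounds. Growth inhibition was scored against vehicle-treated controls.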

[4] = NCI Yeast Anticancer Drug Screen. Data for the mgt1 strain (AID 153); settings: S. cerevisiae mgt1 mutant growth inhibition, active compounds read high
In short: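 mgt1 strain exposed; growth vs vehicle control recorded as inhibition.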

[5] = NCI Yeast Anticancer Drug Screen. Data for the rad50 strain (AID 155);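 further: 0% = growth of vehicle-only cultures of the same strain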; settings: S. cerevisiae rad50 strain growth inhibition, active compounds read high
In short: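 Inhibition values express reduced yeast growth in compound-treated cultures relative to vehicle-treated controls.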

[6] = NCI Yeast Anticancer Drug Screen. Data for the mec2-1 strain (AID 157); settings: S. cerevisiae mec2-1 strain, active compounds read high
In short: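 Vehicle-treated cultures served as reference for growth inhibition of compound-exposed mec2-1 yeast.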

[7] = NCI Yeast Anticancer Drug Screen. Data for the rad14 strain (AID 159);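 further: 0% = growth of vehicle-treated control cultures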; settings: S. cerevisiae rad14 strain growth inhibition, active compounds read high
In short: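 A mutant yeast strain defective in DNA damage repair is treated with compound; inhibition of its growth is scored against untreated, vehicle-exposed cultures.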

[8] = NCI Yeast Anticancer Drug Screen. Data for the sgs1 mgt1 strain (AID 161);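 further: 0% = growth of cultures given vehicle only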; settings: S. cerevisiae sgs1 mgt1 strain, active compounds read high
In short: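 Genetically altered yeast, compound exposure, growth inhibition relative to vehicle.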

[9] = NCI Yeast Anticancer Drug Screen. Data for the CLN2oe strain (AID 163);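 further: 0% = growth of vehicle-only control cultures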; settings: S. cerevisiae CLN2oe strain, active compounds read high
In short: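 Inhibition relative to vehicle-treated yeast is reported. Cells: strain with genetic alteration in cell-cycle control, grown with compound.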

[10] = NCI Yeast Anticancer Drug Screen. Data for the cln2 rad14 strain (AID 165);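 further: 0% = growth equal to vehicle treated cultures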; settings: S. cerevisiae cln2 rad14 strain, active compounds read high
In short: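 Each compound was tested on cln2 rad14 yeast. Inhibition of growth was calculated against vehicle-exposed controls.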

[11] = NCI Yeast Anticancer Drug Screen. Data for the bub3 strain (AID 167); settings: S. cerevisiae bub3 mutant strain, active compounds read high
In short: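 Steps: expose the mutant yeast strain to compound; grow alongside vehicle-treated cultures; measure growth; express inhibition against the vehicle cultures.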

[12] = NCI Yeast Anticancer Drug Screen. Data for the wt2 strain (AID 169);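 further: 0% = growth of vehicle-treated yeast cultures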; settings: S. cerevisiae wt2 strain growth inhibition, active compounds read high
In short: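 Inhibition of yeast growth was determined after compound treatment, normalised to controls receiving only vehicle.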

[13] = NCI Yeast Anticancer Drug Screen. Data for the mlh1 strain (AID 171);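 further: 0% = growth of vehicle-treated control cultures of the same strain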; settings: S. cerevisiae mlh1 strain growth inhibition, active compounds read high
In short: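 Vehicle-normalised growth inhibition of a repair- or checkpoint-altered yeast strain following compound treatment.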

[14] = NCI Yeast Anticancer Drug Screen. Data for the sgs1 strain (AID 173);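 further: 0% = growth of vehicle-only control cultures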; settings: S. cerevisiae sgs1 mutant, active compounds read high
In short: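 Screen format: yeast with repair or checkpoint alterations, compound exposure, growth read relative to vehicle.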

[15] = NCI Yeast Anticancer Drug Screen. Data for the mlh1 rad18 strain (AID 175); settings: S. cerevisiae mlh1 rad18 strain growth inhibition, active compounds read high
In short: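 Vehicle-treated cultures served as the reference for growth inhibition in a yeast strain carrying DNA damage repair alterations exposed to each compound.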

[16] = NCI Yeast Anticancer Drug Screen. Data for the rad18 strain (AID 177); settings: S. cerevisiae rad18 mutant growth inhibition, active compounds read high
In short: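 Test articles were incubated with altered yeast defective in DNA damage repair. Results are given as inhibition of growth versus vehicle.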

[17] = at 5.0 µM (retest, dose inferred, filed as 0.5)
[18] = at 50.0 µM (retest, dose inferred, filed as 5.0)

Measured: growth inhibition

CNC(=O)OCc1c(COC(=O)NC)c(-c2ccc(Cl)c(Cl)c2)n2c1SCC2
inactive: [1]; at 1.2 µM 0% | [1]; at 3.7 µM 0% | [1]; at 11.0 µM 3% | [1]; at 33.0 µM 14% | [2]; at 1.2 µM -1% | [2]; at 3.7 µM 0% | [2]; at 11.0 µM -1% | [2]; at 33.0 µM -3% | [2]; at 100.0 µM 6% | [3]; at 1.2 µM -3% | [3]; at 3.7 µM -3% | [3]; at 11.0 µM -3% | [3]; at 33.0 µM -3% | [3]; at 100.0 µM 4% | [4]; at 1.2 µM -4% | [4]; at 3.7 µM -1% | [4]; at 11.0 µM -1% | [4]; at 33.0 µM -3% | [4]; at 100.0 µM 12% | [5]; at 1.2 µM -1% | [5]; at 3.7 µM -3% | [5]; [17] -17% | [5]; at 11.0 µM -3% | [5]; at 33.0 µM 4% | [5]; [18] 35% | [5]; at 50.0 µM 65.7% | [6]; at 1.2 µM -2% | [6]; at 3.7 µM -4% | [6]; [17] 0% | [6]; at 11.0 µM -3% | [6]; at 33.0 µM -4% | [6]; [18] 18% | [6]; at 50.0 µM 27.3% | [6]; at 100.0 µM 38% | [7]; at 1.2 µM 0% | [7]; at 3.7 µM 2% | [7]; at 11.0 µM 4% | [7]; at 33.0 µM 18% | [8]; [17] -5% | [8]; [18] 32% | [8]; at 50.0 µM 39.4% | [9]; at 1.2 µM -1% | [9]; at 3.7 µM -6% | [9]; at 11.0 µM -6% | [9]; at 33.0 µM -5% | [9]; at 100.0 µM -1% | [10]; [17] -3% | [10]; [18] 23% | [10]; at 50.0 µM 25.1% | [11]; at 1.2 µM -2% | [11]; at 3.7 µM -5% | [11]; [17] 0% | [11]; at 11.0 µM -4% | [11]; at 33.0 µM -6% | [11]; [18] 9% | [11]; at 50.0 µM 4.3% | [11]; at 100.0 µM 20% | [12]; at 1.2 µM -1% | [12]; at 3.7 µM -2% | [12]; at 11.0 µM -2% | [12]; at 33.0 µM -5% | [12]; at 100.0 µM 25% | [13]; at 1.2 µM -1% | [13]; at 3.7 µM -2% | [13]; at 11.0 µM -3% | [13]; at 33.0 µM -2% | [13]; at 100.0 µM 44% | [14]; at 1.2 µM -1% | [14]; at 3.7 µM -1% | [14]; at 11.0 µM 1% | [14]; at 33.0 µM 12% | [15]; [17] 2% | [15]; [18] 58% | [16]; at 1.2 µM 0% | [16]; at 3.7 µM 3% | [16]; at 11.0 µM 11% | [16]; at 33.0 µM 48%
active: [1]; at 100.0 µM 76% | [5]; at 100.0 µM 76% | [7]; at 100.0 µM 85% | [14]; at 100.0 µM 72% | [15]; at 50.0 µM 86% | [16]; at 100.0 µM 95%

CCCCCCSc1ncnc2[nH]ncc12
active: [5]; at 50.0 µM 79.4% | [6]; at 50.0 µM 76.5% | [8]; at 50.0 µM 72.1% | [11]; at 50.0 µM 93% | [15]; at 50.0 µM 80.8%
inactive: [1]; at 1.2 µM -2% | [1]; at 3.7 µM -1% | [1]; at 11.0 µM 0% | [1]; at 33.0 µM -1% | [1]; at 100.0 µM -1% | [2]; at 1.2 µM -1% | [2]; at 3.7 µM -2% | [2]; at 11.0 µM -3% | [2]; at 33.0 µM -63% | [2]; at 100.0 µM -5% | [3]; at 1.2 µM -2% | [3]; at 3.7 µM 2% | [3]; at 11.0 µM 10% | [3]; at 33.0 µM 22% | [3]; at 100.0 µM 12% | [4]; at 1.2 µM -2% | [4]; at 3.7 µM -1% | [4]; at 11.0 µM -2% | [4]; at 33.0 µM -3% | [4]; at 100.0 µM -4% | [5]; at 1.2 µM 2% | [5]; at 3.7 µM 4% | [5]; [17] -1% | [5]; at 11.0 µM 34% | [5]; at 33.0 µM 4% | [5]; [18] 5% | [5]; at 100.0 µM 5% | [6]; at 1.2 µM -3% | [6]; at 3.7 µM -2% | [6]; [17] 0% | [6]; at 11.0 µM 0% | [6]; at 33.0 µM 0% | [6]; [18] 6% | [6]; at 100.0 µM 0% | [7]; at 1.2 µM -2% | [7]; at 3.7 µM 1% | [7]; at 11.0 µM 1% | [7]; at 33.0 µM 5% | [7]; at 100.0 µM 5% | [8]; [17] -2% | [8]; [18] 0% | [9]; at 1.2 µM -7% | [9]; at 3.7 µM -8% | [9]; at 11.0 µM 3% | [9]; at 33.0 µM -4% | [9]; at 100.0 µM -4% | [10]; [17] -5% | [10]; [18] 6% | [10]; at 50.0 µM 18.9% | [11]; at 1.2 µM 4% | [11]; at 3.7 µM 7% | [11]; [17] 11% | [11]; at 11.0 µM 9% | [11]; at 33.0 µM 15% | [11]; [18] 54% | [11]; at 100.0 µM 6% | [12]; at 1.2 µM -3% | [12]; at 3.7 µM 6% | [12]; at 11.0 µM -3% | [12]; at 33.0 µM -3% | [12]; at 100.0 µM -3% | [13]; at 1.2 µM -1% | [13]; at 3.7 µM -1% | [13]; at 11.0 µM -2% | [13]; at 33.0 µM -2% | [13]; at 100.0 µM -3% | [14]; at 1.2 µM -3% | [14]; at 3.7 µM -3% | [14]; at 11.0 µM 0% | [14]; at 33.0 µM 1% | [14]; at 100.0 µM 3% | [15]; [17] -1% | [15]; [18] 4% | [16]; at 1.2 µM -2% | [16]; at 3.7 µM 1% | [16]; at 11.0 µM 6% | [16]; at 33.0 µM 1% | [16]; at 100.0 µM 3%
